Counter-ions that a name gives are not always drawn.
test system: Saccharomyces cerevisiae BY4741 SeMeCo community; assay: z-score of subpopulation abundance vs DMSO median, subpopulation auxotrophic for M; higher = larger share of this subpopulation than in DMSO controls; settings: 10 µM; 24 h; SM minimal medium; subpopulation (auxotrophy): M
Procedure: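 Fluorescent four-plasmid SeMeCo (self-establishing metabolically cooperating S. cerevisiae BY4741 community; plasmids pH-mRuby2, pL-mWasabi, pU-eCFP, pM-TagRFP657) was grown 24 h in minimal SM medium with each Selleck FDA-approved drug at 10 µM in 384-well plates. Cells were fixed and imaged by high-content confocal microscopy. For each auxotrophic subpopulation (and the prototroph), a z-score gives the deviation from the DMSO vehicle-control population median.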

Row | Structure (SMILES) | z-score of subpopulation abundance
1 | CC(NC(C)(C)C)C(=O)c1cccc(Cl)c1 (centres undefined) [Amfebutamone (Bupropion) HCl] | 0.97
2 | COc1ccc(C=O)cc1 [p-Anisaldehyde] | -1.36
3 | CN[C@@H]1[C@@H](O)[C@@H](O[C@@H]2[C@@H](O)[C@H](O[C@H]3O[C@H]([C@@H](C)O)[C@@H](O)[C@H](O)[C@H]3N)[C@@H](N)C[C@H]2N)OC[C@]1(C)O [Geneticin (G418 Sulfate)] | -0.27
4 | O=c1[nH]c2ccccc2n1CCCN1CCC(n2c(=O)[nH]c3cc(Cl)ccc32)CC1 [Domperidone] | 0.22
5 | Oc1cc(Cl)ccc1Oc1ccc(Cl)cc1Cl [Triclosan] | -4.35
6 | CN(C)[C@@H]1C(=O)C(C(N)=O)=C(O)[C@@]2(O)C(=O)C3=C(O)c4c(O)cccc4[C@@](C)(O)[C@H]3[C@H](O)[C@@H]12 [Oxytetracycline (Terramycin)] | -0.79
7 | CC[N+](C)(CC)CCOC(=O)C(O)(c1ccccc1)c1ccccc1 [Methylbenactyzine Bromide] | 0.22
8 | C=CC[C@]1(O)CC[C@H]2[C@@H]3CCC4=CC(=O)CCC4=C3C=C[C@@]21C [Altrenogest] | 0.62
9 | CN(C)[C@@H]1C(=O)C(C(N)=O)=C(O)[C@@]2(O)C(=O)C3=C(O)c4c(O)cccc4[C@@](C)(O)[C@H]3[C@H](O)[C@@H]12 [Oxytetracycline Dihydrate] | -1.02
10 | COc1ccc(C(CN(C)C)C2(O)CCCCC2)cc1 (centres undefined) [Venlafaxine] | -0.73
11 | CCCCCCCCCCCCCCCC[n+]1ccccc1 [Cetylpyridinium Chloride] | -6.34
12 | CC(C)(O)C(Cl)(Cl)Cl [Chlorobutanol] | 0.1
13 | CCN1CC2(OC(=O)c3ccccc3NC(C)=O)CCC(OC)C34C1C(CC23)C1(O)CC(OC)C2CC4C1(O)C2OC (centres undefined) [Lappaconitine] | 0.06
14 | CC[C@@H](C(N)=O)N1CCCC1=O [Levetiracetam] | 0.08
15 | CCOC(=O)Nc1ccc(NCc2ccc(F)cc2)cc1N [Retigabine 2HCl] | 0.27
16 | C[CH2][Hg][S]c1ccccc1C(=O)[O-].[Na+] [Thimerosal] | -0.95
17 | CN(C)[C@@H]1C(=O)C(C(N)=O)=C(O)[C@@]2(O)C(=O)C3=C(O)c4c(O)cccc4[C@@](C)(O)[C@H]3C[C@@H]12 [Tetracycline HCl] | -0.05

Row | Structure (SMILES) | z-score of subpopulation abundance
18 | CC1(C)SC2C(N)C(=O)N2C1C(=O)O (centres undefined) [6-Aminopenicillanic acid] | 0.22
19 | CC[C@@]1(O)C(=O)OCc2c1cc1n(c2=O)Cc2cc3ccccc3nc2-1 [Camptothecin] | 1.3
20 | CCCN1C[C@H](CSC)C[C@@H]2c3cccc4[nH]cc(c34)C[C@H]21 [Pergolide Mesylate] | -0.05
21 | C#C[C@]1(O)C=C[C@H]2[C@@H]3CCC4=CC(=O)CC[C@@H]4[C@H]3CC[C@@]21CC [Gestodene] | 0.43
22 | CCN(C)C(=O)Oc1cccc([C@H](C)N(C)C)c1 [Rivastigmine] | 1.32
23 | O=c1cccc2n1C[C@@H]1CNC[C@H]2C1 [Cytisine] | -0.43
24 | CN1C(=O)COc2c(C(=O)NC3CN4CCC3CC4)cc(Cl)cc21 (centres undefined) [Azasetron HCl] | 1.59
25 | CC(=O)O[C@H]1C[C@@H]2CC[C@@H]3[C@H](CC[C@@]4(C)[C@H]3C[C@H]([N+]3(C)CCCCC3)[C@@H]4OC(C)=O)[C@@]2(C)C[C@@H]1[N+]1(C)CCCCC1 [Pancuronium dibromide] | -1.46
26 | Nc1ccncc1 [4-Aminopyridine] | 0.04
27 | CC(=O)OCC1=C(C(=O)O)N2C(=O)C(N)C2SC1 (centres undefined) [7-Aminocephalosporanic acid] | -0.97
28 | COc1ccc2c3c([nH]c2c1)C(C)=NCC3 [Harmaline] | 5.54
29 | O=C(O[C@H]1C[C@H]2CC[C@@H](C1)[N+]21CCCC1)C(O)(c1ccccc1)c1ccccc1 [Trospium chloride] | 0.12
30 | Nc1nc(N)nc(NC2CC2)n1 [Cyromazine] | 0.95
31 | CN(C)C(=O)Oc1ccc[n+](C)c1 [Pyridostigmine Bromide] | 0.47
32 | CC(C)N(CCC(C(N)=O)(c1ccccc1)c1ccccn1)C(C)C (centres undefined) [Disopyramide] | -0.53
33 | O=C(O[C@H]1C[N+]2(CCCOc3ccccc3)CCC1CC2)C(O)(c1cccs1)c1cccs1 [Aclidinium Bromide] | 0.23
34 | CCN(CC)CCOC(=O)C(O)(c1ccccc1)c1ccccc1 [Benactyzine hydrochloride] | -1.19
